Compound activity deposited in PubChem by several laboratories.
Sampled rows, rich in hits. Any-hit rate of the full collection: about 2.1%.
VHR inh abs: blocks human VHR1 dual specificity phosphatase. P51452. recombinant VHR phosphatase, pNPP absorbance. inhibition, % at 13.3 µM. 290,000 tested, 0.52% active; in the data active means inhibition above about 50%
Target sequence (P51452 whole entry, looked up): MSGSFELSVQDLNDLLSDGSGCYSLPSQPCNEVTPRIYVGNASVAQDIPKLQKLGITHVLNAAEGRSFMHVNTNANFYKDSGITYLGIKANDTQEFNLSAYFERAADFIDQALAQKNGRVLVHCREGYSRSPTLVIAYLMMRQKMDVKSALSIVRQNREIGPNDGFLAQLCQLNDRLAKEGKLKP
PfHsp40 yeast: restores yeast growth despite PfHsp40 toxicity; S. cerevisiae expressing PfHsp40, growth rescue, ATP luminescence; growth rescue, % at 12.5 µM; 340,000 tested, 0.68% active; AID 504582; in the data active means growth rescue above about 28%, passing the limit was not always enough;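 further: yeast W303a lacking pdr1 and pdr3 grown in galactose medium; growth measured after three days at 30 °C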
PrP UTR inh: suppresses PrP 5' UTR mRNA reporter expression; inhibition, % (test concentration not listed); 340,000 tested, 0.35% active; cell-based PrP 5' UTR mRNA reporter, plate reader; in the data active means inhibition above about 52%; further: 0 = median of the neutral control wells
PrPC surface inh: reduces human prion protein on the cell surface; P04156; cell surface PrPC, TR-FRET read-out; inhibition, % at 13.8 µM; 370,000 tested, 0.43% active; AID 720596; in the data active means inhibition above about 24%; further: 0% = median of the test wells and 100% = reference compound wells
BJeLR viability: kills HRASV12-expressing BJeLR cells; AID 1554; BJeLR (HRASV12) viability, CellTiter-Glo ATP luminescence, 48 h; 300,000 tested, 0.17% active; inhibition, % (test concentration not listed); in the data active means inhibition above about 50%
MazEF act: increases E. coli MazEF RNase cleavage of RNA. P0AE70. FAM/BHQ RNA-DNA oligo cleavage fluorescence, 5 h. activation, % at 20 µM. 350,000 tested, 0.32% active. AID 504720; in the data active means activation above about 50%
Target sequence (P0AE70 whole entry, looked up): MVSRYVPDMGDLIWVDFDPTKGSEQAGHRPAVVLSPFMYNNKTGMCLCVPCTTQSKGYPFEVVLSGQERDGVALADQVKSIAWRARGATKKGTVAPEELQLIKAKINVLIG
PrP 5UTR single: prion 5' UTR mRNA inhibition, cherry-pick retest; shares compounds with PrP UTR inh; cell-based prion protein 5' UTR reporter, plate reader; inhibition, % at 2.5 µM; 1,100 tested, 48% active; AID 504592; in the data active means inhibition above about 54%
Numbers without * were called inactive; ? = inconclusive; / = not tested or not shown.

SMILES | VHR inh abs | PfHsp40 yeast | PrP UTR inh | PrPC surface inh | BJeLR viability | MazEF act | PrP 5UTR single
C[C@@H]1O[C@@H](O[C@H]2C[C@@H](O)[C@]3(CO)[C@H]4[C@H](O)C[C@]5(C)[C@@H](C6=CC(=O)OC6)CC[C@]5(O)[C@@H]4CC[C@]3(O)C2)[C@H](O)[C@H](O)[C@H]1O | 24 | -2 | 92* | / | 80* | -3 | 90*
COc1ccccc1NC(=O)CSc1nnc(NC(=O)C2CCC2)s1 | 1 | 0 | -3 | 11 | 1 | 2 | /
O=C(O)c1ccc(N/N=C/c2ccc3c(c2)OCO3)cc1 | 2 | -1 | 77* | 4 | 42 | 4 | 65*
CN(C)c1ccc(NC(=S)c2ccccn2)cc1 | 1 | 3 | 83* | -5 | 13 | 1 | 80*
O=C(NC(=O)c1ccccc1)Nc1ccccn1 | 9 | -6 | 75* | -7 | 28 | / | 76*
O=C(Nc1cccc(C(=O)O)c1)Nc1ccc2c(c1)OCO2 | 2 | -1 | 84* | 5 | -1 | 5 | 73*
CCOc1ccc(S(=O)(=O)N(CC)CC(=O)NCc2cccnc2)cc1 | 20 | 1 | -4 | -4 | 5 | 4 | /
FC(F)(F)c1ccccc1-n1ccnc1 | / | -1 | 60* | -1 | / | 6 | 0
CCCCN1C=C(C(C)=O)C(=O)CC1 | / | -1 | -3 | -4 | / | -1 | /
OCCCNc1cc(-c2ccnc(Nc3cccc(Cl)c3)n2)ccn1 | 19 | 1 | 82* | 42* | 25 | 6 | 84*
CC(=O)C[C@H](O)CC(=O)[C@@H]1OC(=O)CCCCCc2ccccc21 | / | 1 | 90* | 0 | / | 8 | -51
COc1ccc(OC)c(NS(=O)(=O)c2ccc(N3CCCC3=O)cc2)c1 | 6 | -1 | 60* | 10 | 48 | -3 | 90*
O=C1C=C(Nc2cccc3cccnc23)c2ccccc2C1=O | 16 | -1 | 64* | -18 | 45 | -5 | -36
Cc1ccc(C(=O)Nc2ccc3ncccc3c2)cc1 | 13 | -2 | 56* | -1 | 15 | -15 | 31
Cc1ccc(S(=O)(=O)NCCCNS(C)(=O)=O)cc1 | 3 | -1 | -13 | 0 | 10 | -7 | /
COc1ccc(N(C(=O)c2cccnc2)S(=O)(=O)c2ccccc2)cc1 | 13 | -1 | -25 | 9 | -4 | 1 | /
O=C(c1ccccc1)n1ccc(-c2cnc(-c3ccccc3)s2)n1 | 20 | -1 | 54* | -9 | 2 | 7 | -35
COc1ccc(-c2cc3c(nn2)-c2ccccc2C3=O)cc1 | 2 | -1 | 63* | 3 | 22 | 19 | ?
COc1ccc(S(=O)(=O)N2CCOCC2)cc1NC(=O)CSc1nnc2n1CCCCC2 | / | 2 | -5 | -10 | / | 9 | /
O=C(Nc1ccc(N2CCCCC2)cc1)c1ccccn1 | 23 | -4 | 93* | / | 44 | 2 | 90*
COc1ccc(OC)c(NS(=O)(=O)c2ccc(SC)cc2)c1 | -5 | -1 | -24 | 6 | 27 | -12 | /
O=C(Cc1cccs1)Nc1nc(-c2ccc(F)c(F)c2)cs1 | 12 | 0 | -22 | 23 | -6 | 4 | /
Cc1coc2c1c(C)cc1oc(=O)c(CC(=O)NCCCN3CCCC3=O)c(C)c12 | 37 | -2 | -24 | -7 | -2 | 3 | /
O=C(c1ccc(F)cc1)N1CCOCC1 | 3 | -1 | 69* | 4 | 3 | 10 | -18
CC(C)C(NC(=O)C(C(C)C)N(C)C)C(=O)N(C)C(C(=O)N1CCCC1C(=O)N1CCCC1C(=O)NCc1ccccc1)C(C)C (configuration not stated) | / | 2 | 62* | 4 | / | -14 | 89*
SMILES | VHR inh abs | PfHsp40 yeast | PrP UTR inh | PrPC surface inh | BJeLR viability | MazEF act | PrP 5UTR single
Cc1cccc(Nc2nnc(SCC(O)=C(C#N)c3nc4ccccc4[nH]3)s2)c1 | / | 1 | -10 | -7 | / | -15 | /
COc1cccc(NC(=O)Nc2cccc(C(=O)O)c2)c1 | 31 | 2 | 62* | 4 | -2 | 6 | 63*
O=C(NNc1ccc([N+](=O)[O-])cc1)c1ccccc1Cl | 12 | -1 | -21 | -25 | 6 | 6 | /
CCC1(O)C(=O)OCc2c1cc1n(c2=O)Cc2cc3c(N)cccc3nc2-1 (configuration not stated) | / | -1 | 53* | -8 | / | 18 | 90*
O=C(C1CC(=O)N(c2ccc3c(c2)OCCO3)C1)N1CCN(Cc2ccccc2F)CC1 (configuration not stated) | / | 0 | 86* | 7 | / | 8 | -9
COc1cc(OC)cc(-c2cc3nc(C)c(CCC(=O)O)c(C)n3n2)c1 | 25 | 0 | 54* | -3 | / | 2 | 57*
Cc1ccc(C(=O)NCC2CCCO2)cc1S(=O)(=O)N1CCCCC1 (configuration not stated) | 2 | 0 | -12 | 1 | 7 | 5 | /
Oc1ccc(F)c(CN2CCN(c3ncc(Cc4ccccc4)cn3)CC2)c1 | / | / | / | -6 | / | / | /
Cc1[nH]n(-c2ccccc2)c(=O)c1C(=O)c1cccc(F)c1 | -5 | -1 | 62* | 3 | 8 | 5 | -21
COc1ccc(C2CCc3cc4c(cc3C2=NO)OCO4)cc1OC (configuration not stated) | / | / | / | 7 | / | 5 | /
Cc1cccc(C(=O)N(Cc2ccco2)c2c(N)n(Cc3ccccc3)c(=O)[nH]c2=O)c1 | / | -1 | 90* | -9 | / | 6 | -46
C[C@@H]1[C@@H](c2ccccc2)c2cc3ccccc3nc2-c2nc3ccccc3cc2[C@@H]1C(=O)N1CCCC1 | / | / | / | 9 | / | / | /
CN(C)CCN(CC1CCCN(Cc2ccccc2F)C1)C(=O)c1ccc(Cl)cc1 (configuration not stated) | 11 | 1 | -42 | 3 | -2 | 11 | /
Cc1nc2ccccc2c(=O)n1/N=C/c1c(O)ccc2oc3c(c12)CCCC3 | -4 | 0 | 61* | -4 | -1 | -16 | -2
Cc1ccc2ccccc2c1C(O)c1ncc(-c2ccccc2F)[nH]1 (configuration not stated) | / | / | / | -3 | / | / | /
Cc1ccc(-c2cc(C(=O)NN=Cc3ccc(F)cc3)[nH]n2)cc1C | / | / | / | -9 | / | / | /
Nc1cccc2c1C(=O)c1ccc(Cl)cc1C2=O | / | 0 | -40 | -30 | / | 16 | /
